KB-3-1 tox – kills parental KB-3-1 adenocarcinoma cells; Potency, µM (top dose mostly 46.1 µM), hits mostly cytotoxic; hit rate 1.4% among 400,000; AID 1347075; KB-3-1 viability, CellTiter-Glo ATP luminescence, 72 h; note: nearly all actives have a fitted effect of over 60% in size
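72 h, 37 °C compound treatment of KB-3-1 parental cells; CellTiter-Glo added, 10 min, luminescence read. Data corrected against DMSO-only plates and normalized before curve fitting.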
DT40 TDP1 no CPT – qHTS for Inhibitors of human tyrosyl-DNA phosphodiesterase 1 (TDP1): qHTS in cells in absence of CPT. DT40 Tdp1-/- hTDP1 cells, no CPT, ATP luminescence, 48 h. Potency, µM (highest dose often 46.2 µM), without a hit: at the highest dose activity change, negative = growth inhibition, hits mostly inhibitors. hit rate 15% among 420,000. AID 686978, 2013; note: nearly all actives have a fitted effect of over 55% in size
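Luminescent ATP content (CellTiter-Glo) served as the growth readout. Knockout chicken DT40 cells expressing human TDP1 were exposed to compounds without camptothecin for a minimum 48 hr at 37 °C.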
KB-V1 MDR tox – KB-V1 MDR subline cytotoxicity; KB-V1 MDR cells viability, CellTiter-Glo, 72 h; Potency, µM (top dose mostly 46.1 µM), most hits filed as cytotoxic; hit rate 3.4% among 400,000; AID 1347076; note: nearly all actives have a fitted effect of over 60% in size
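Cytotoxicity via CellTiter-Glo luminescence after 72 h compound exposure at 37 degrees C. Cells: drug-selected KB-V1 line, DMEM phenol-red free plus 10% FBS. Compounds tested at multiple concentrations; normalized data fitted to concentration-effect curves.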
HT1080 IDH1KD tx – kills HT-1080 cells with IDH1 knockdown | hit rate 2% among 360,000 | HT-1080 IDH1 knockdown viability, ATP luminescence, 48 h | AID 686971 | Potency, µM (titrated, usually from 46.1 µM), for inactives: top-dose activity, negative = toxicity, usual class: cytotoxic;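 note: 0% = DMSO wells and -100% = cell-free medium wells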
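% activity derives from luminescence (CellTiter-Glo), normalised to DMSO and no-cell wells. HT-1080-IDH1KD cells, 750/well, had 48 h compound exposure at 37 °C.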
DT40 TDP1 CPT – DT40-hTDP1 cell growth loss with CPT; chicken DT40 Tdp1-/-;hTDP1 cells + 20 nM CPT, ATP luminescence, 48 h; Potency, µM (doses to about 46.2 µM), without a hit: at the highest dose activity change, negative = growth inhibition, usual class: inhibitors; hit rate 12% among 420,000; AID 686979; note: nearly all actives have a fitted effect of over 55% in size
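Chicken DT40 Tdp1-/- cells complemented with human TDP1, 400 cells/well, exposed to compounds plus 20 nM camptothecin for at least 48 h at 37 C; viability read as ATP content by CellTiter-Glo luminescence.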
HT1080-NT tox – kills 2HG-producing HT-1080-NT fibrosarcoma cells; HT-1080-NT fibrosarcoma viability, CellTiter-Glo ATP luminescence, 48 h; Potency, µM (highest dose often 46.1 µM), without a hit: top-dose activity, negative = less viability, hits mostly cytotoxic; hit rate 1.6% among 360,000; AID 686970;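 note: NT is the 2HG producing partner of a matched IDH1 knockdown line; 0% = DMSO-treated cells and -100% = media-only wells without cells; nearly all actives have a fitted effect of over 55% in size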
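Fibrosarcoma NT cells, 750 per well in 5% FBS RPMI, were exposed to compound for 48 hours. Viability: CellTiter-Glo luminescence.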
* marks the source's active call; other numbers are inactive results; i = inactive; ? = inconclusive; / = not tested or not shown; [ ] = dose if it differs, or a comment. In the library only some 19% were active in any assay of this set; here they are far more common. Calls come from the whole dose curve; as a rule, active = well fitted curve in the direction sought with a large enough effect; inconclusive = small, poorly fitted or top-dose-only effect, or another doubt; inactive = no such curve, though single readings can be large; an effect the other way counts as inactive or inconclusive. Unless noted, % is set by controls: 0 for no effect and ±100 for the full control effect; potency is the fitted concentration of half-maximal effect.

SMILES	KB-3-1 tox	DT40 TDP1 no CPT	KB-V1 MDR tox	HT1080 IDH1KD tx	DT40 TDP1 CPT	HT1080-NT tox
Nc1nnc(SCC(=O)OCC(=O)c2ccccc2Br)s1	i	?	i	10%	26µM*	10%
Cc1sc2ncnc(NCCCN3CCCC3=O)c2c1C	i	2%	i	11%	-4%	9%
COc1ccc(-c2csc(NC(=O)C3CCN(c4ncnc5sc(C)c(C)c45)CC3)n2)cc1OC	?	2.6µM*	i	?	2.9µM*	5.8µM*
COc1ccc(C2c3c(n(C)c4ccccc34)C(=O)N2CC(=O)Nc2cc(Cl)ccc2C)cc1 (stereo not drawn)	i	21µM*	i	/	?	/
Cc1ccc(C(=O)/C=C/c2ccc(-c3ccc(C)cc3)o2)cc1	i	5.2µM*	i	-5%	5.2µM*	0%
CCOC(=O)[C@]12CCC=C1N(Cc1ccco1)C(=O)[C@H](CC(=O)NCc1cccc3ccccc13)C2	i	-17%	?	-8%	-16%	1%
Cc1ccc(C)c(NC(=O)Cn2c(SCC(=O)NCc3ccccc3)nc3ccccc32)c1	i	-19%	i	/	?	/
Cc1csc(-c2cc(C(=O)NCc3ccc(F)cc3)n[nH]2)c1	i	?	i	0%	?	-4%
COc1ccc(CNc2nc(NCc3ccc(OC)cc3)n(C(C)=O)n2)cc1	i	-1%	i	2%	-11%	4%
COc1ccc(CCNc2nc(C)cc(=O)[nH]2)cc1OC	i	8%	i	5%	-1%	10%
Oc1ccc(C2=NNC(c3ccc(O)cc3)=NN2)cc1	i	-1%	i	11%	-3%	17%
COc1ccc(C(=O)CSc2nnn(-c3cccc(NC(C)=O)c3)n2)cc1	i	23µM*	i	-13%	?	-3%
COc1cc(NC(=O)c2ccc(Cl)cc2)c2ncccc2c1	i	13%	i	3%	-14%	9%
COc1cc(O)c(/C=N/NC(=O)c2ccncc2)c(OC)c1[N+](=O)[O-]	i	?	i	-1%	-37%	-8%
S=C(Nc1ccc2nsnc2c1)NC1CCCCC1	i	?	16µM*	17%	?	23%
Fc1cccc(-c2nnn3c2nc(NC2CCCCC2)c2ccccc23)c1	i	26µM*	i	/	?	/
CC(CNC(=O)c1ccccc1[N+](=O)[O-])NC(=O)c1ccccc1[N+](=O)[O-] (stereo not drawn)	i	-3%	i	13%	1%	16%
Cc1ccccc1C(=O)N/N=C/c1ccc(OCC(=O)N2CCCCC2)cc1	i	?	i	?	-28%	?
O=c1[nH]c(=O)c2nc(-c3ccc(Cl)cc3)cnc2[nH]1	i	?	?	-5%	-23%	-14%
OC[C@@H]1CCC[C@@H](n2cnc3c(=S)nc[nH]c32)O1	?	-12%	i	/	?	/
N#CC1(NC(=O)CN2C(=O)NC(Cc3c[nH]c4ccccc34)C2=O)CCCCC1 (stereo not drawn)	/	-14%	/	-1%	-9%	0%
CNC(=O)NC(=O)CN1C(=O)NC2(CCOc3ccccc32)C1=O (stereo not drawn)	?	-1%	i	6%	22%	-1%
CC1(C(=O)NCc2ccccc2Br)CCN1Cc1ccc(-c2ccccc2)o1 (stereo not drawn)	5.2µM*	?	21µM*	?	?	?
C=CCNC(=S)N/N=C(\C)c1cccc(OC)c1	i	2.1µM*	23µM*	11%	1.2µM*	-4%
C[C@@H]1CN([C@@H](C)CO)C(=O)CCCn2nncc2CO[C@H]1CN(C)S(=O)(=O)c1ccc(Oc2ccccc2)nc1	i	-19%	i	-6%	-20%	-1%
SMILES	KB-3-1 tox	DT40 TDP1 no CPT	KB-V1 MDR tox	HT1080 IDH1KD tx	DT40 TDP1 CPT	HT1080-NT tox
C#CCN1C(=O)C(O)(CC(=O)c2cccc(OC)c2)c2ccccc21 (stereo not drawn)	i	4.6µM*	?	-8%	5.8µM*	-4%
COc1ccc(-c2csc(NC(C)c3nc4cc(Cl)c(N5CCCCC5)cc4n3CCCO)n2)cc1 (stereo not drawn)	?	?	i	?	26µM*	?
CCOC(=O)C1CCCN(C(=O)c2cnn(-c3ncc4c(n3)-c3ccccc3CC4)c2C)C1 (stereo not drawn)	/	-6%	/	/	2%[9.04 µM]	/
CCc1ccccc1NC(=O)Nc1cc(C(=O)NCc2ccccc2OC)ccc1N1CCCC1	i	?	i	/	15µM*	/
Cc1noc(C)c1C(=O)Nc1nc2ccc(F)cc2s1	?	-25%	i	0%	4%	1%
Cc1cccc(-n2cc(CNCCN3CCOC3=O)c(-c3cccc(F)c3)n2)c1	i	21µM*	i	?	?	-19%
O=C(NC1CCCCCC1)C(=S)N1CCOCC1	i	16µM*	i	3%	?	3%
Cc1cc(NS(=O)(=O)c2ccc(NC(=O)Cc3ccc([N+](=O)[O-])cc3)cc2)nc(C)n1	/	9%	/	7%	8%	3%
CCCCCC1CC(CC(=O)NC(=S)Nc2ccc([N+](=O)[O-])cc2)C(=O)O1 (stereo not drawn)	i	-16%	i	-28%	-30%	-21%
O=C(c1ccc(S(=O)(=O)N2CCCC2)cc1)N1CCCc2ccccc21	i	?	i	-2%	?	-1%
Cc1ccsc1C1Nc2ccccc2-c2nc3ccccc3n21 (stereo not drawn)	i	?	i	9%	?	1%
COc1ccc(N2CCN(C(=O)CN(C)S(=O)(=O)c3cc(C)ccc3OC)CC2)cc1	i	-15%	i	-9%	-23%	-8%
Cc1cc2nc(-c3ccc[nH]c3=O)[nH]c2cc1C	i	10µM*	?	18µM*	7.3µM*	18µM*
CCn1c(SCc2ccccc2)nc2c1c(=O)[nH]c(=O)n2C	i	18µM*	i	-12%	?	-3%
CC=Cc1cc2c(c(=O)o1)C(=O)C(O)C(C)O2 (stereo not drawn)	i	2.9µM*	i	?	3.7µM*	-19%
COc1ccc(NC(=O)C(=O)NCCCn2ccnc2)cc1	i	-5%	i	17%	6%	2%
COc1cccc(/C=N/Nc2nc(-c3cccnc3)nc3ccccc23)c1	i	16µM*	i	3%	16µM*	-1%

Screens (PubChem)
